Values joined by “and” are separate entries in the source; they are usually repeats but may differ in a detail not shown here. Equal values may be shown once. Records with an inconclusive call do not appear. Some structures have more than one record in an assay (separate samples or runs), and their calls can disagree. Active and inactive are the calls of the source. Unless noted, the call rests on the fitted dose curve; in most records, active means well fitted curve in the direction sought with a large enough effect in the repeat runs; inconclusive means weak or mixed curves; inactive means no such curve, though single readings can be large; an effect the other way counts as inactive or inconclusive.

The target in test [1] is Aryl hydrocarbon receptor (Homo sapiens) (UniProt P35869). The experiment in a line: qHTS assay to identify small molecule that activate the aryl hydrocarbon receptor (AhR) signaling pathway (AID 743085).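 Further: HG2L7.5c1 human HepG2 liver cells with stably integrated DRE-driven firefly reporter; series mostly up to about 70 µM; nearly all actives have a fitted effect of over 15% in size.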 The method in brief: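 Stably transfected human liver carcinoma cells (HG2L7.5c1; 20 DRE-firefly luciferase) were incubated 5 h, dosed, and kept 24 h at 37C. Agonism was scored from increased luciferase luminescence.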

A short description of test [2]: qHTS assay to identify small molecule that activate the aryl hydrocarbon receptor (AhR) signaling pathway - cell viability counter screen (AID 743086).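 Further: HepG2 liver cells carrying the AhR DRE luciferase reporter; series mostly up to about 70 µM; nearly all actives have a fitted effect of over 45% in size.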 The gist of the method:
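HepG2-AhR-luc (HG2L7.5c1) cells, 4000/well, were preincubated 5 h at 37C, exposed to compound in qHTS format for 24 hr at 37C, then given CellTiter-Fluor for 30 min; viability was read as fluorescence in the reporter wells.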
In general terms: In qHTS, concentration-response curves come from the screen itself.

The target in test [3] is Peroxisome proliferator-activated receptor gamma (Homo sapiens) (UniProt P37231). Kind of test: qHTS assay to identify small molecule agonists of the peroxisome proliferator-activated receptor gamma (PPARg) signaling pathway (AID 743094; active means well fitted activation curve with a large enough effect in the signal ratio in the repeat runs, not every such curve was filed as active; the % refers to the signal ratio). The gist of the method: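 Following 5 h plating at 37C, PPARg-bla HEK293H cells receive compound or DMSO for 17 h; fluorescence intensity is recorded after LiveBLAzer B/G loading for 1 h at room temperature.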

Test [4] shares this target. The experiment in a line: qHTS assay to identify small molecule antagonists of the peroxisome proliferator-activated receptor gamma (PPARg) signaling pathway (AID 743191; calls by dose curve; further: series mostly up to about 63 µM; nearly all actives have a fitted effect of over 30% in size). The gist of the method:
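GeneBLAzer PPARg UAS-bla HEK293H cells carrying a UAS-driven beta-lactamase reporter were plated at 3000 cells/well, preincubated 5 h at 37C, then given compound for 17 h at 37C; LiveBLAzer B/G FRET substrate was read after 1 h at room temperature.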

The nature of test [5]: qHTS assay to identify small molecule antagonists of the peroxisome proliferator-activated receptor gamma (PPARg) signaling pathway - cell viability counter screen (AID 743194). Further: nearly all actives have a fitted effect of over 55% in size. The gist of the method: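 PPARg-UAS-bla HEK293H cells were plated, rested 5 h at 37 C, then treated with compounds plus rosiglitazone (50 nM final) for 17 h at 37 C; viability was then read by CellTiter-Glo luminescence after 30 min at room temperature.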

A short description of test [6]: qHTS assay for small molecule agonists of the antioxidant response element (ARE) signaling pathway (AID 743202; active means well fitted activation curve with a large enough effect in the signal ratio in the repeat runs, not every such curve was filed as active; the % refers to the signal ratio; further: potency means the concentration at half of the fitted maximal effect). The method in brief:
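Read-out: LiveBLAzer B/G FRET substrate fluorescence after 2 h at room temperature, following 16 h compound treatment at 37 C of HepG2 cells carrying an ARE-driven beta-lactamase reporter.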

The nature of test [7]: qHTS assay for small molecule agonists of the antioxidant response element (ARE) signaling pathway - cell viability counter screen (AID 743203; calls by dose curve; further: nearly all actives have a fitted effect of over 55% in size; further: potency means the concentration at half of the fitted maximal effect). The method in brief:
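Compounds in DMSO were pinned onto ARE-bla HepG2 cells plated 5 hrs earlier at 2,000 cells/well. Sixteen hours later at 37C/5% CO2, CellTiter-Glo was added and luminescence measured after 30 min at room temperature.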

Test [8] is described as follows: qHTS assay for small molecule activators of the heat shock response signaling pathway - cell viability counter screen (AID 743209). Further: nearly all actives have a fitted effect of over 50% in size. Further: potency means the concentration at half of the fitted maximal effect. The method in brief:
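Counter screen for cytotoxicity in HeLa HSE-bla reporter cells. Treatment was 5 h at 37 C; viability was detected by luminescent ATP assay (CellTiter-Glo) in the same wells as the beta-lactamase read.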

Test [9] is described as follows: qHTS assay for small molecule activators of the heat shock response signaling pathway (AID 743210; active means well fitted activation curve with a large enough effect in the signal ratio in the repeat runs, with a control signal flat, not every such curve was filed as active; the % refers to the signal ratio; further: series mostly up to about 63 µM). The gist of the method: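 HSE-bla HeLa cells (beta-lactamase reporter under heat shock response elements) were exposed to compounds for 5 h at 37 C, then loaded with LiveBLAzer B/G FRET substrate for 2.5 h at room temperature before fluorescence reading.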
A short description of test [10]: qHTS assay to identify small molecule agonists of the peroxisome proliferator-activated receptor delta (PPARd) signaling pathway - cell viability counter screen (AID 743211). Further: nearly all actives have a fitted effect of over 55% in size. Further: potency means the concentration at half of the fitted maximal effect. The gist of the method:
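In the same wells used for beta-lactamase reporter measurement, cytotoxicity is scored by CellTiter-Glo. HEK293H PPARd-bla cells receive compound for 17 h at 37C following a 5 h settling period.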

Test [11] has as its target Peroxisome proliferator-activated receptor delta (Homo sapiens) (UniProt Q03181). Kind of test: qHTS assay to identify small molecule agonists of the peroxisome proliferator-activated receptor delta (PPARd) signaling pathway (AID 743212; calls by dose curve). The method in brief:
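GeneBLAzer PPARd UAS-bla HEK293H cells (beta-lactamase reporter under UAS control), plated and rested 5 h at 37 C, then exposed to compounds in DMSO at 37 C; LiveBLAzer B/G FRET substrate added, 2 h room temperature, fluorescence read.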

Test [12] can be described thus: qHTS assay to identify small molecule antagonists of the peroxisome proliferator-activated receptor delta (PPARd) signaling pathway - cell viability counter screen (AID 743213). Further: nearly all actives have a fitted effect of over 50% in size. The method in brief:
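HEK293H cells with the PPARd UAS-bla reporter, co-treated 17 h at 37 C with compounds and L165041 (300 nM final), were lysed with CellTiter-Glo. Luminescence indicated viable cell content.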

Test [13] addresses Peroxisome proliferator-activated receptor delta (Homo sapiens) (UniProt Q03181). Kind of test: qHTS assay to identify small molecule antagonists of the peroxisome proliferator-activated receptor delta (PPARd) signaling pathway (AID 743215; active means well fitted inhibition curve with a large enough effect in the signal ratio in the repeat runs, not every such curve was filed as active; the % refers to the signal ratio;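 further: cells stimulated with agonist L165041 at 300 nM final during compound exposure; series mostly up to about 62 µM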). The method in brief: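 With L165041 present at 300 nM final, compounds were incubated 17 h at 37 C on PPARd UAS-bla HEK293H cells. A FRET-based beta-lactamase substrate was then applied for 2 h at room temperature and fluorescence intensity recorded.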

A short description of test [14]: qHTS assay to identify small molecule antagonists of the farnesoid-X-receptor (FXR) signaling pathway - cell viability counter screen (AID 743221; active means well fitted cell-killing curve with a large enough effect in the repeat runs, not every such curve was filed as active; further: nearly all actives have a fitted effect of over 50% in size). The gist of the method: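 Here viability was scored by luminescence after CellTiter-Glo addition to wells already read for beta-lactamase. Prior treatment: compound plus CDCA (50 uM final), 16 h, 37 C, HEK 293T FXR-bla cells.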

Test [15] addresses Vitamin D3 receptor (Homo sapiens) (UniProt P11473). Kind of test: qHTS assay to identify small molecule agonists of the vitamin D receptor (VDR) signaling pathway (AID 743222; calls by dose curve). The method in brief:
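VDR-bla cells were seeded, left 4 h, treated with compounds in DMSO for 16 h, incubated 2 h at RT with B/G FRET substrate, and read for fluorescence.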

The target is the same in test [16]. Kind of test: qHTS assay to identify small molecule antagonists of the vitamin D receptor (VDR) signaling pathway (AID 743223; active means well fitted inhibition curve with a large enough effect in the signal ratio in the repeat runs, not every such curve was filed as active; the % refers to the signal ratio). The gist of the method: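 Inhibition of agonist-driven VDR signalling is scored in VDR-bla cells: 3 nM final 1alpha,25-dihydroxyvitamin D3 plus compound, 16 h at 37C, then beta-lactamase detection by FRET substrate fluorescence after 2 h.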

Test [17] in a line: qHTS assay to identify small molecule agonists of the vitamin D receptor (VDR) signaling pathway - cell viability counter screen (AID 743224). Further: nearly all actives have a fitted effect of over 50% in size. Further: potency means the concentration at half of the fitted maximal effect. The gist of the method: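 Here cell health was gauged by luminescent ATP detection (CellTiter-Glo, 30 min RT) in VDR-bla cells that had been incubated with test compounds for 16 h at 37C and 5% CO2.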
A short description of test [18]: qHTS assay to identify small molecule agonists of the farnesoid-X-receptor (FXR) signaling pathway - cell viability counter screen (AID 743218). Further: nearly all actives have a fitted effect of over 45% in size. The gist of the method: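 After 16 h at 37 C with test compounds, FXR-bla HEK 293T cells were given LiveBLAzer B/G substrate for 2 h at RT and then CellTiter-Glo; luminescence was taken after 30 min.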
For test [19], the target named is Bile acid receptor (Homo sapiens) (UniProt Q96RI1). The experiment in a line: qHTS assay to identify small molecule antagonists of the farnesoid-X-receptor (FXR) signaling pathway (AID 743217; active means well fitted inhibition curve with a large enough effect in the signal ratio in the repeat runs, not every such curve was filed as active; the % refers to the signal ratio). The gist of the method:
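In this cell-based antagonist screen, inhibition of CDCA-driven (50 uM final) UAS-beta-lactamase expression in HEK 293T cells was measured by FRET fluorescence following 16 h compound exposure at 37 °C.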

For test [20] the target is unchanged. The experiment in a line: qHTS assay to identify small molecule agonists of the farnesoid-X-receptor (FXR) signaling pathway (AID 743220; active means well fitted activation curve with a large enough effect in the signal ratio in the repeat runs, not every such curve was filed as active; the % refers to the signal ratio). The method in brief: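 Beta-lactamase reporter under UAS control in GeneBLAzer FXR HEK 293T cells (5000/well) measured with LiveBLAzer FRET substrate after 2 h at room temperature. Compound exposure lasted 16 h at 37C.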

Chain of Peroxisome proliferator-activated receptor gamma (Homo sapiens) (P37231 whole entry, looked up): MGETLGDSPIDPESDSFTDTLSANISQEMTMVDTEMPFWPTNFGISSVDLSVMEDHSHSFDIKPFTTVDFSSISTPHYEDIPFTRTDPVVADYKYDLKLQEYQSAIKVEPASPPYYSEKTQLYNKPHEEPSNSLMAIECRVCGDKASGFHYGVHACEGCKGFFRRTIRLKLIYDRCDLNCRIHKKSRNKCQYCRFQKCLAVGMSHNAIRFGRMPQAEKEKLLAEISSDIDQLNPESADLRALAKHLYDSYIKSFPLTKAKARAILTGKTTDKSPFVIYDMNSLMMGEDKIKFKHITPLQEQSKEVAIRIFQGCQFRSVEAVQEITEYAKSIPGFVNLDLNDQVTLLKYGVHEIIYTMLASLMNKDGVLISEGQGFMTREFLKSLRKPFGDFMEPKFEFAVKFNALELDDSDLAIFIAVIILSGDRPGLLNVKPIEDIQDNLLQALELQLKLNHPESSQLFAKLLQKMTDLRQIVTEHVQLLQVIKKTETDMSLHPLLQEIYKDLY
Chain of Bile acid receptor (Homo sapiens) (Q96RI1 whole entry, looked up): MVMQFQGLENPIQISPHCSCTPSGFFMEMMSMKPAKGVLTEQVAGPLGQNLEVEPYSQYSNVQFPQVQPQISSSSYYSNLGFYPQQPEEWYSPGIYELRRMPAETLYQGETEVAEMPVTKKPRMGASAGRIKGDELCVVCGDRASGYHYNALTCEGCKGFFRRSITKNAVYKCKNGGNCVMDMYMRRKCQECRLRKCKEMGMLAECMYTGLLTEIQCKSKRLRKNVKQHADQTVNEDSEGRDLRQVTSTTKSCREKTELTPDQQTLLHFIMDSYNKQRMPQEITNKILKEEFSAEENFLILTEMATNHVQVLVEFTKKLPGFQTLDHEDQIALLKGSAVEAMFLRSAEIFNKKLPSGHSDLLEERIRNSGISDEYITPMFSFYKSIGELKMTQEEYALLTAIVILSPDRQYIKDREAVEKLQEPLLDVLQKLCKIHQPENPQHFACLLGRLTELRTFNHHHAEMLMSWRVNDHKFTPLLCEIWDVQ
Chain of Vitamin D3 receptor (Homo sapiens) (P11473 whole entry, looked up): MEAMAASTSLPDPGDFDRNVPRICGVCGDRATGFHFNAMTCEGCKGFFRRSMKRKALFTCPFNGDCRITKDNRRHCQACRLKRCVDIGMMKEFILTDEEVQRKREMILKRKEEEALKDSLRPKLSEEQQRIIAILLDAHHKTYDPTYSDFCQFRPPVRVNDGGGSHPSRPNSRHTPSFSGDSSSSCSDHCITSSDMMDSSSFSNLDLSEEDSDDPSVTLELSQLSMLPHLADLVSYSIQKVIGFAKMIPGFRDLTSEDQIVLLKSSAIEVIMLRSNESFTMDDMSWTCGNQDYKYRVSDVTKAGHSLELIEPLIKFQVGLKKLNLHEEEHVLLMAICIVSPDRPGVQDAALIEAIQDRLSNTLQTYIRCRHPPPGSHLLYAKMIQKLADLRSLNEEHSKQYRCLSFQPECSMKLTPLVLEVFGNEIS
Chain of Peroxisome proliferator-activated receptor delta (Homo sapiens) (Q03181 whole entry, looked up): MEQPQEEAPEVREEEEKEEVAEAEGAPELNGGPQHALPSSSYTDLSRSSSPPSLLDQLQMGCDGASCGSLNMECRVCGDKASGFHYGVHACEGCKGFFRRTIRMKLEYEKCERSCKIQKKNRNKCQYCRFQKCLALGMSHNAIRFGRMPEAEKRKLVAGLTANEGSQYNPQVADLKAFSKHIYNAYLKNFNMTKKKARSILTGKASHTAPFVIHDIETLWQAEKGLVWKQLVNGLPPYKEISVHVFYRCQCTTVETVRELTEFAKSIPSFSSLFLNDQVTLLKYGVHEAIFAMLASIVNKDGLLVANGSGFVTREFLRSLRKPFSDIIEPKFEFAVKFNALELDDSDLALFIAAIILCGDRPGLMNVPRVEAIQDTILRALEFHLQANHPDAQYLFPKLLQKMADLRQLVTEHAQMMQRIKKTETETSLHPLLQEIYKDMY
Chain of Aryl hydrocarbon receptor (Homo sapiens) (P35869 whole entry, looked up): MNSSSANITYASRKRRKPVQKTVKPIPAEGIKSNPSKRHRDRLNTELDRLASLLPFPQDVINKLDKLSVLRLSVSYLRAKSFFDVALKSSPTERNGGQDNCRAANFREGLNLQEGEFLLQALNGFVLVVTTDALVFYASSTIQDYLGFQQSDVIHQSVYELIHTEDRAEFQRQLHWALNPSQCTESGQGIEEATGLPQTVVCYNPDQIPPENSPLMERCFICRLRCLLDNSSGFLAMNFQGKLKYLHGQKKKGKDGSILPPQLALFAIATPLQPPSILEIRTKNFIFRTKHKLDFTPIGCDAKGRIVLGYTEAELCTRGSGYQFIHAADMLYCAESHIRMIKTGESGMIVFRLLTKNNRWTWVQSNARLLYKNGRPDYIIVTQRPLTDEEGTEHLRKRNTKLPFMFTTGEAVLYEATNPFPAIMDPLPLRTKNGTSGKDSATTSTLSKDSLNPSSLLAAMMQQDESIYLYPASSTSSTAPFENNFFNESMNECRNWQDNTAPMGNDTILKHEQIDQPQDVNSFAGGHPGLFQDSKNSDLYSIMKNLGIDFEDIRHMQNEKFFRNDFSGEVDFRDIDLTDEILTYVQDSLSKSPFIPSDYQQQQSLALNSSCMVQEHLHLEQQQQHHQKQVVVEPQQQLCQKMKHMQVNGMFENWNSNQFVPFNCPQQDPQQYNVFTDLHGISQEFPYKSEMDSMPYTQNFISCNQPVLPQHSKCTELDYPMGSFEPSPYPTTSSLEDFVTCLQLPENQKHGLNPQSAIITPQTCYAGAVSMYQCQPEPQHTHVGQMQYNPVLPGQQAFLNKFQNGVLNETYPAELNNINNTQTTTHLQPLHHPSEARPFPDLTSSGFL

Turning to `Clc1nc(Cl)c(Cl)c(Cl)c1Cl`, the Potency entry in test [1], in test [2], in test [3], in test [4], in test [5] and in test [7] was “inactive” throughout. Besides, the Potency result in [8], in [9], in test [10], in [12], in test [13] and in test [14] was “inactive” each time. For the same compound, in [17], the Potency result was “inactive”. Moreover, in test [6], the Potency is 7.74 µM (active). The result in test [11], in [15] and in test [16] was inactive.
For `Nc1ccc(S(=O)(=O)Nc2cnc3ccccc3n2)cc1`, the Potency result in test [1], in test [2], in [3], in test [4], in test [5] and in [6] was “inactive” throughout. Further, the Potency result in test [7], in test [8], in test [9], in [10], in test [12] and in test [18] was “inactive” each time. Moreover, the Potency result in test [14] and in test [17] was “inactive” each time.
Consider `CCCCCCCCCC(=O)OC`, for which the Potency entry in [1], in [2], in test [3], in test [4], in test [5] and in test [7] was “inactive” throughout. The Potency entry in test [8], in test [9], in test [10], in test [12], in [13] and in [19] was “inactive” in each case. For the same compound, the Potency entry in test [14] and in test [17] was “inactive” in each case. The call in test [11] and in test [20] was inactive.
Consider `CC1=CCC(C(C)(C)O)CC1` (configuration not stated), for which the Potency entry in [1], in test [2], in [3], in test [4], in [5] and in test [7] was “inactive” each time. Further, the Potency result in [8], in test [9], in test [10], in test [12], in test [13] and in [19] was “inactive” in each case. The Potency entry in [18], in test [14] and in [17] was “inactive” throughout. Moreover, the compound was classed as inactive in test [11] and in [20].
With `c1ccc(Nc2ccccc2)cc1`, the Potency result in test [1], in test [2], in test [3], in test [4], in [5] and in [7] was “inactive” each time. Besides, the Potency entry in [8], in [9], in [10], in [12], in [13] and in test [18] was “inactive” each time. Further, the Potency result in [14] and in test [17] was “inactive” throughout. In addition, the call in test [11] was inactive.
In the case of `CCCCC(CC)COCC1CO1` (configuration not stated), the Potency entry in test [1], in test [2], in test [3], in test [4], in [5] and in test [7] was “inactive” throughout. Further, the Potency entry in test [8], in [9], in test [10], in test [12], in test [18] and in test [14] was “inactive” each time. The Potency entry in test [17] was “inactive”.
For `CCCCCCCCCCCO`, the Potency result in [1], in [2], in test [3], in test [4], in test [5] and in [12] was “inactive” each time. Besides, the Potency result in test [13], in test [18] and in test [14] was “inactive” throughout. The Potency result in test [7] is “inactive and 61.1 µM (active)”; in test [8] it was “inactive and 43.6 µM (active)”; in [10] it was “inactive and 43.6 µM (active)”; in test [17], “inactive and 49 µM (active)”. Also, the compound was classed as inactive in test [20], in test [15] and in test [16].
For `C=CC(C)(CCC=C(C)C)OC(C)=O` (configuration not stated), the Potency result in [1], in test [2], in [3], in test [4], in test [5] and in [6] was “inactive” in each case. In addition, the Potency entry in test [7], in test [8], in [9], in test [10], in test [12] and in test [13] was “inactive” throughout. Besides, the Potency entry in test [19], in [14] and in [17] was “inactive” in each case. The result in test [11], in test [20], in test [15] and in test [16] was inactive.
